Key:
Details in all cases: concentration: 1 μM, replicates: in singlicate; n = 1
CSF1R = system: CSF1R
CSK = system: CSK
CSNK1A1L = system: CSNK1A1L
CSNK1A1 = system: CSNK1A1
CSNK1D = system: CSNK1D
CSNK1E = system: CSNK1E
CSNK1G1 = system: CSNK1G1
CSNK1G2 = system: CSNK1G2
CSNK1G3 = system: CSNK1G3
CSNK2A1 = system: CSNK2A1
CSNK2A2 = system: CSNK2A2
CTK = system: T1, CTK
T1 construct: gene MATK

DAPK1 = system: DAPK1
DAPK2 = system: DAPK2
DAPK3 = system: DAPK3
DCAMKL1 = system: T2, DCAMKL1
T2 construct: gene DCLK1

DCAMKL2 = system: T3, DCAMKL2
T3 construct: gene DCLK2

DCAMKL3 = system: T4, DCAMKL3
T4 construct: gene DCLK3

DDR1 = system: DDR1
DDR2 = system: DDR2
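Further: KINOMEscan kinase panel screen.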

SMILES	%Inh (CSF1R)	%Inh (CSK)	%Inh (CSNK1A1L)	%Inh (CSNK1A1)	%Inh (CSNK1D)	%Inh (CSNK1E)	%Inh (CSNK1G1)	%Inh (CSNK1G2)	%Inh (CSNK1G3)	%Inh (CSNK2A1)	%Inh (CSNK2A2)	%Inh (CTK)	%Inh (DAPK1)	%Inh (DAPK2)	%Inh (DAPK3)	%Inh (DCAMKL1)	%Inh (DCAMKL2)	%Inh (DCAMKL3)	%Inh (DDR1)	%Inh (DDR2)
O=C(Nc1n[nH]c2cc(-c3ccccc3F)ccc12)C1CC1 [SB-733371]	0%	0%	15%	0%	0%	14%	0%	0%	10%	3%	0%	3%	0%	0%	0%	16%	0%	0%	0%	6%
CCC(=O)c1c(-c2ccccc2)c2cc(Cl)ccc2c(=O)n1Cc1cc(C(=O)NC2CC2)n(C)n1	9%	0%	0%	11%	0%	0%	0%	0%	0%	0%	3%	17%	14%	0%	0%	12%	0%	0%	26%	29%
Cc1cccc(-c2nc(Nc3ccc4c(cnn4C)c3)c3ccccc3n2)n1 [GW876731]	29%	2%	0%	0%	50%	37%	18%	10%	0%	0%	0%	4%	0%	0%	14%	0%	11%	0%	3%	1%
Nc1ncnc2c1ncn2-c1ccc(Cl)cc1 [AH2635]	11%	0%	12%	0%	9%	46%	0%	0%	17%	0%	1%	0%	0%	0%	0%	10%	0%	0%	0%	21%
Cl.NS(=O)(=O)c1cccc(Nc2cc(-c3ccc(F)cc3)n[nH]2)c1 [GW824645]	9%	0%	0%	3%	0%	19%	3%	0%	0%	0%	20%	19%	0%	0%	0%	15%	44%	0%	0%	45%
CCC(=O)c1c(-c2ccccc2)c2cc(Cl)ccc2c(=O)n1Cc1ccc(C(=O)O)cc1	2%	0%	1%	0%	0%	0%	0%	0%	0%	0%	0%	0%	13%	0%	0%	8%	0%	0%	24%	34%
CCC(=O)c1c(-c2ccccc2)c2cc(Cl)ccc2c(=O)n1Cc1cc(S(C)(=O)=O)n(CC(N)=O)n1	0%	4%	0%	0%	0%	0%	0%	0%	0%	0%	4%	0%	0%	0%	6%	24%	2%	0%	0%	0%
CCCC(=O)Nc1n[nH]c2ncc(-c3cccc4ccccc34)cc12 [SB-642057]	26%	0%	2%	0%	37%	19%	4%	0%	1%	0%	0%	0%	20%	0%	24%	18%	0%	11%	3%	0%
CN1C(=O)C(Nc2cc(Cl)c(O)c(Cl)c2)=C(c2ccc(Cl)cc2)C1=O [SB-404321]	0%	0%	0%	0%	0%	0%	0%	0%	6%	0%	0%	52%	0%	0%	0%	0%	0%	0%	0%	10%
COc1cccc(C2=C(Nc3cccc(C(=O)O)c3)C(=O)NC2=O)c1 [SB-390770]	0%	0%	12%	0%	0%	2%	2%	0%	7%	7%	19%	0%	6%	0%	0%	12%	0%	13%	0%	6%
Nc1nccc2scc(-c3ccc4c(c3)CCN4C(=O)Cc3ccccc3)c12 [GSK2576924]	78%	0%	0%	0%	13%	6%	7%	0%	26%	5%	13%	0%	12%	3%	21%	16%	0%	27%	43%	3%
COc1cc2ncn(-c3cc(OCc4ccncc4Br)c(C(N)=O)s3)c2cc1OC [GW854278]	0%	6%	10%	0%	8%	0%	18%	0%	0%	0%	18%	45%	28%	18%	6%	0%	2%	0%	0%	0%
FC(F)(F)c1ccc(-c2ncn(CCCN3CCOCC3)c2-c2ccncc2)cc1 [SB-217780]	25%	18%	33%	21%	0%	0%	0%	0%	12%	20%	5%	0%	14%	5%	15%	13%	35%	4%	5%	0%
C[C@@H]1CC[C@H](C(=O)NC2CCCCC2)CN1c1cc(-c2ccc3c(N)n[nH]c3c2)nc(N)n1 [GSK2291363]	26%	0%	12%	0%	17%	24%	14%	3%	30%	21%	0%	0%	18%	47%	35%	14%	24%	0%	0%	3%
OCCCNc1nccc(-c2c(-c3cccc(C(F)(F)F)c3)nn3cc(C(F)(F)F)ccc23)n1 [GW630813]	0%	0%	0%	0%	36%	54%	0%	0%	13%	0%	27%	0%	0%	0%	3%	40%	0%	0%	15%	40%
Cc1ccc(Oc2ccc(Nc3ncnc4cc[nH]c34)cc2C)cn1	5%	20%	11%	8%	0%	0%	12%	13%	0%	32%	13%	29%	0%	0%	0%	0%	0%	0%	0%	0%
CCCNC(=O)Nc1ccc(Oc2ncnc3ccn(C)c23)cc1	29%	0%	7%	10%	9%	0%	2%	11%	0%	0%	33%	35%	10%	0%	0%	35%	0%	0%	0%	8%
Cc1nn2c(=O)cc(N3CCOCC3)nc2n1Cc1cccc(Cl)c1Cl [GSK2342769]	13%	0%	22%	0%	4%	22%	0%	0%	9%	16%	5%	0%	27%	21%	64%	0%	0%	7%	25%	0%
COC(=O)c1c(-c2ccccc2)c2cc(Br)ccc2c(=O)n1Cc1ccc(S(C)(=O)=O)cc1	16%	0%	9%	30%	9%	0%	7%	13%	0%	0%	42%	35%	0%	11%	7%	24%	0%	0%	29%	17%
Cc1nc(N(C)[C@H]2CN(C(=O)CC#N)CC[C@H]2C)c2cc[nH]c2n1	13%	0%	3%	0%	0%	0%	5%	0%	0%	0%	6%	19%	0%	13%	0%	6%	0%	63%	28%	2%
Fc1cccc(CSc2nnc(-c3ccc4c(c3)CCO4)o2)c1	0%	0%	11%	8%	0%	0%	15%	10%	0%	16%	33%	11%	3%	0%	0%	20%	0%	0%	0%	16%

— publication PMC5540273 (PLoS ONE, 2017)
